Measured values as given in the supplement of paper PMC5662767.
Counter-ions that a name gives are not always drawn.

System: Drosophila S2 cl14 SmoIP sensor cells
Assay: normalized SmoIP GFP fluorescence (untreated unstimulated = 0%, untreated Hh-stimulated = 100%); higher = more Smo activation sensor fluorescence
Settings: compound concentration: 2 uM, 24 h
[1] = stimulation: Hh conditioned medium (+Hh)
[2] = stimulation: mock conditioned medium (-Hh)
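Note: flow cytometry read-out as median GFP intensity of gated cells, compounds added 30 min before Hh-conditioned or mock medium, mock-treated cells serving as unstimulated baseline.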

SMILES | normalized SmoIP GFP fluorescence [1] | normalized SmoIP GFP fluorescence [2]
CCOc1cc(N)c(Cl)cc1C(=O)NCC1CN(Cc2ccc(F)cc2)CCO1 (stereo not drawn) [Mosapride-citrate] | 103% | -4.68%
Cc1ncc(-c2ccnc(Nc3ccc(S(C)(=O)=O)cc3)n2)n1C(C)C | 156% | 11.2%
Cc1ccc(NCCCc2ccccc2)c(N)c1 | 224% | 40.1%
CN(C)CC(c1ccc(O)cc1)C1(O)CCCCC1 (stereo not drawn) [desvenlafaxine-succinate] | 103% | -5.38%
O=C(Cc1ccc(-c2ccc(OCCN3CCOCC3)cc2)cn1)NCc1ccccc1 | 108% | 23.9%
O=c1ncccn1[C@@H]1O[C@H](CO)[C@@H](O)[C@H]1O [zebularine] | 108% | -3.16%
Cc1cccc(CC(=O)N2CCc3c2ccc(-c2cn(C)c4ncnc(N)c24)c3F)n1 | 102% | -1.63%
Cc1ccc(=O)n(-c2ccccc2)c1 [pirfenidone] | 107% | -3.16%
C=CCn1c(=O)c2cnc(Nc3ccc(N4CCN(C)CC4)cc3)nc2n1-c1cccc(C(C)(C)O)n1 | 58.7% | -13.9%
Cc1cc(C#N)cc(C)c1Oc1nc(Nc2ccc(C#N)cc2)nc(N)c1Br [etravirine-tmc125] | 93.3% | -0.264%
CCc1c(O)cc(O)c(C(=O)c2ccc(OCCN3CCOCC3)c(OC)c2)c1CC(=O)N(CCOC)CCOC | 121% | -12.4%
CCN(CC)CC#CCOC(=O)C(O)(c1ccccc1)C1CCCCC1 (stereo not drawn) [oxybutynin-chloride] | 108% | -1.12%
CN(C[C@@H]1COCCO1)S(=O)(=O)Nc1ccc2ccc3ncc(-c4cnn(C)c4)cc3c(=O)c2c1 | 79.1% | 16.3%
O=C(O)CC[C@H]1CC[C@@](c2cc(F)ccc2F)(S(=O)(=O)c2ccc(Cl)cc2)CC1 | 114% | 2.32%
CNCCc1ccccn1 [betahistine-dihydrochloride] | 98.3% | -3.05%
CC(C)n1nc(-c2ccc3oc(N)nc3c2)c2c(N)ncnc21 | 73.9% | -0.889%
O=C(C=Cc1ccccc1)NC(NC(=S)Nc1ccc(Cl)cc1)C(Cl)(Cl)Cl (stereo not drawn) | 88.1% | -1.13%

SMILES | normalized SmoIP GFP fluorescence [1] | normalized SmoIP GFP fluorescence [2]
COc1cc2c(cc1OC)CC(=O)N(CCCN(C)C[C@@H]1Cc3cc(OC)c(OC)cc31)CC2 [ivabradine-hcl-procoralan] | 111% | -11.2%
CCCC(=O)Nc1ccc(OCC(O)CNC(C)C)c(C(C)=O)c1 (stereo not drawn) [acebutolol-hcl] | 106% | -3.5%
CS(=O)(=O)c1ccc(-c2cnc(N)c(C(=O)Nc3ccccc3)n2)cc1 | 232% | 74.4%
CN1CCN(c2ccc3nc(-c4c(N)c5c(F)cccc5[nH]c4=O)[nH]c3c2)CC1 [dovitinib] | 240% | 72.9%
Cc1cc(Nc2cc(N3CCN(C)CC3)nc(/C=C/c3ccccc3)n2)n[nH]1 | 136% | 23.8%
Cc1ccc2nc(NCCN)c3ncc(C)n3c2c1 | 137% | -9.4%
CCN(CC)CCNC(=O)c1c(C)[nH]c(/C=C2\C(=O)Nc3ccc(F)cc32)c1C [Sunitinib-Malate-(Sutent)] | 182% | 90.8%
CNCCCC12CCC(c3ccccc31)c1ccccc12 [Maprotiline-hydrochloride] | 123% | -0.116%
Cc1c(Cn2c(C)nc3c(C(=O)O)cc(N4CCOCC4)cc32)cccc1C(F)(F)F | 108% | 0.966%
CNC(=O)Nc1ccc(-c2nc(N3CC4CCC(C3)O4)c3cnn(C4CCC5(CC4)OCCO5)c3n2)cc1 | 41.3% | -8.33%
CCN1CCN(Cc2ccc(-c3cc4c(N[C@H](C)c5ccccc5)ncnc4[nH]3)cc2)CC1 | 97% | 6.52%
CNC(=O)c1ccccc1Sc1ccc2c(/C=C/c3ccccn3)n[nH]c2c1 [Axitinib] | 142% | 28.7%
CN(C)CCCCC(=O)Nc1ccc(NC(=S)NC(=O)c2ccc(C(C)(C)C)cc2)cc1 [tenovin-6] | 112% | 3.49%
CN1CCN(S(=O)(=O)c2ccc(-c3cnc(N)c(C(=O)Nc4cccnc4)n3)cc2)CC1 | 112% | 1.21%
CN(C)Cc1ccc(S(=O)(=O)n2ccc(/C=C/C(=O)NO)c2)cc1 [resminostat-ras2410] | 140% | -5.8%
COC(=O)C1=C(C#N)NC(C)=C(C(=O)OC(C)C)C1c1cccc([N+](=O)[O-])c1 (stereo not drawn) [nilvadipine-arc029] | 110% | -17%
O=S(=O)(NCCNC/C=C/c1ccc(Br)cc1)c1cccc2cnccc12 [H-89-dihydrochloride] | 105% | 5.45%
